Laboratory results published in PubChem BioAssay AID1159580 (chemical genetic matrix, 2015).
Out of some 5,500 compounds screened, about 2,000 (36%) were called active. Inconclusive results (about 18%) are left out. No stated cut-off is given here; in the data, active means normalized growth mostly below about 0.91 (no sharp cut-off); inconclusive means no clear call, values can overlap the other calls; inactive means mostly above about 0.92. This is one part of the list.

Assay: chemical genetic growth profiling, strain panel (AID 1159580);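 further: tested at 20 µM; growth read once vehicle control cultures reached saturation at 30 °C; 1 = growth at the plate median or of vehicle wells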
Settings: S. cerevisiae deletion strains, growth OD

Measured: normalized growth

CC/C=C\C/C=C\C/C=C\C/C=C\C/C=C\CCCC(=O)OCC
inactive: locus YHR030C, strain SLT2, stronger effect = lower value 0.979 | locus YHR079C, strain IRE1, stronger effect = lower value 0.924 | locus YJL095W, strain BCK1, stronger effect = lower value 0.945 | locus YJR066W, strain TOR1, stronger effect = lower value 0.94 | locus YLR113W, strain HOG1, stronger effect = lower value 0.902 | locus YNL183C, strain NPR1, stronger effect = lower value 0.927 | locus YOR231W, strain MKK1, stronger effect = lower value 0.949 | locus YPL256C, strain CLN2, stronger effect = lower value 0.897
